The text below walks through data of the supplement of paper PMC12340860.

Structures are written as SMILES. ± gives the standard deviation of the averaged measurements.

In this experiment the test system is Caenorhabditis elegans infected with Nematocida parisii. Briefly: progeny production of N. parisii-infected C. elegans relative to uninfected control; higher = stronger inhibition of microsporidia infection (rescue of reproduction). Conditions: 60 µM; incubation time 5 days; spore dose (spores/uL): 18000. The method, then:
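C. elegans N2 L1 larvae (100 per well, 96-well plate, K-medium with 5x E. coli OP50, 1% DMSO) were infected with Nematocida parisii spores (18,000 spores/uL) that had been pre-incubated for 1 h with each BU-CMD library compound at 60 uM. Plates were incubated 5 days at 21 C with shaking. Progeny were stained with rose bengal, scanned on a flatbed scanner and counted with WorMachine. Progeny number is expressed as % of uninfected DMSO controls on the same plate; three biological replicates per compound; hits were compounds with at least 60% progeny production.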
`COC(=O)[C@@H]1[C@@H](c2ccccc2)[C@]2(c3ccc(OC)cc3)Oc3cc(OC)cc(OC)c3[C@@]23N=C(C)N[C@@]13O` gave a progeny production of 14.3 ± 4%. In turn, `CONC(=O)[C@H]1[C@@H](O)[C@@]2(O)c3c(OC)cc(OC)cc3O[C@@]2(c2ccc(OC)cc2)[C@@H]1c1ccccc1` gave a progeny production of 13.2 ± 4.2%. Turning to `COC(=O)[C@@H]1[C@@H](c2ccccc2)[C@]2(c3ccc(OC)cc3)Oc3cc(OC)cc(OC)c3[C@@]23N=C(C2CC2)N[C@@]13O`, the progeny production was found to be 8.05 ± 3.6%.
